High-throughput results (PubChem BioAssay)
An excerpt weighted towards active compounds, which were near 3% of everything screened.
PAX8 inh HTS: inhibitors of PAX8 transcriptional activity in RMG-I cells; RMG-I TPO-luciferase reporter, SteadyGlo, 24 h; inhibition, % at 12.6 µM; 360,000 compounds, 1.2% hits; AID 652154;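 active = mean replicate inhibition at least 60% with every replicate also reaching 60%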;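 also: luciferase light reporting Pax8 driven TPO promoter activity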
Peg3 promoter: Peg3 promoter activity inhibition | HeLa PEG-Prom luciferase reporter, luminescence, overnight | inhibition, % at 20 µM | 360,000 compounds, 1.7% hits;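 active = inhibition of at least 50% at 20 µM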
Shn3 inh set2: Schnurri-3 reporter inhibition in Clone20 osteoblasts. Clone20 osteoblast Shn3 3'UTR firefly luciferase, 24 h. inhibition, % at 12.5 µM. 360,000 compounds, 0.52% hits;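 active = mean inhibition of at least 75% with every replicate also reaching 75%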
ABHD5 PLIN5 PPI: ABHD5-PLIN5 protein interaction inhibition | Split G. princeps luciferase complementation, luminescence, 4 h | inhibition, % at 4 µM | 360,000 compounds, 0.78% hits | AID 602281;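 active = inhibition above the mean inhibition across every tested compound plus 3 SD, cut at about 22% in these data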
Target sequence (Q00G26 whole entry, looked up): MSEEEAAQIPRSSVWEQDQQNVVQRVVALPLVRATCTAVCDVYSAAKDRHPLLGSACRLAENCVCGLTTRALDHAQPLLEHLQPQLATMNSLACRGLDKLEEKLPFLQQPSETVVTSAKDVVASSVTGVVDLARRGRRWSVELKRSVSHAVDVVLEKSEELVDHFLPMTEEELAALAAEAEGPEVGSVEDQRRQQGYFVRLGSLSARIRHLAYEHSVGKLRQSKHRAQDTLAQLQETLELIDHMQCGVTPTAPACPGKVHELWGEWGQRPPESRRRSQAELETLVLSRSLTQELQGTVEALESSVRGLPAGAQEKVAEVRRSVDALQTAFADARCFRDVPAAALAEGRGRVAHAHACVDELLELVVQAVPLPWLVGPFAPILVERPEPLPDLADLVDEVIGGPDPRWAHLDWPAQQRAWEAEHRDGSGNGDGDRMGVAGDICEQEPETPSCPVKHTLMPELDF
Target sequence (Q8WTS1 whole entry, looked up): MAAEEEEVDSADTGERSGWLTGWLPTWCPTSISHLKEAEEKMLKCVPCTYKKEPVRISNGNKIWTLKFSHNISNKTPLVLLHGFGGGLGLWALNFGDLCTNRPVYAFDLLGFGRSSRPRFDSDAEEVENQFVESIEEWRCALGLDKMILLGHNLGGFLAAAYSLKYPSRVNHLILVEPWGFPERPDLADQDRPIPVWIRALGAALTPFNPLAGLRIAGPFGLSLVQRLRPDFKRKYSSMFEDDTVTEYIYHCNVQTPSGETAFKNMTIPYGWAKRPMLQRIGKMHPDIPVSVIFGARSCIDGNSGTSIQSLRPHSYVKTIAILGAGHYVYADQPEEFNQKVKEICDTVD
EWS-Fli block: blocks EWS/Fli oncoprotein-driven transcription. inhibition, % at 12.6 µM. A673 NR0B1-luciferase reporter, viability-normalised. AID 651661. 350,000 compounds, 0.67% hits;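 active = mean inhibition of at least 50% after viability correction, with every replicate also passing that limit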;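 also: firefly luciferase signal divided by Alamar Blue viability fluorescence both relative to DMSO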
MITF TRPM1 inh: MITF TRPM1 promoter inhibition in SK-MEL-5 cells. SK-MEL-5 TRPM1 promoter luciferase, 24 h. inhibition, % at 12.5 µM. 330,000 compounds, 0.83% hits;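 active = mean inhibition across replicates of 60% or more, whatever share of single replicates reaches that level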
DNA binding: binds DNA displacing acridine orange; shares compounds with EWS-Fli block; salmon sperm DNA acridine orange fluorescence polarization; AC35, µM (titrated, usually from 68 µM); 640 compounds, 2% hits;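 active = fitted curve reaches a 35% signal fall AC35 below twice the sample's top valid tested dose, actives reach about 48 µM in these data; inactive = the rest, including activity in the rising direction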;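 also: lower polarization ratio signals compound binding to DNA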
Numbers stand for hits; 0 = inactive; - = no result given; ! = repeats disagree.

SMILES | PAX8 inh HTS | Peg3 promoter | Shn3 inh set2 | ABHD5 PLIN5 PPI | EWS-Fli block | MITF TRPM1 inh | DNA binding
O=C(COc1ccccc1C(=O)Nc1ccccc1)c1ccc(Br)cc1 | 0 | 0 | 0 | 0 | 0 | 0 | -
C[C@@H]1CN([C@H](C)CO)C(=O)Cc2cc(N(C)C)ccc2O[C@H]1CN(C)Cc1ccc(C(=O)Nc2ccccc2N)cc1 | 0 | - | - | - | 59.0 | - | 0
O=C(Nc1ccccc1)[C@H]1[C@H](CO)[C@H]2Cn3c(ccc(C4=CCCCC4)c3=O)[C@H]2N1Cc1ccccn1 | 0 | - | - | - | 0 | - | -
Cc1ccccc1-c1ccc2c(c1)O[C@H](CN(C)Cc1ccncc1)[C@@H](C)CN([C@@H](C)CO)S2(=O)=O | - | - | - | - | 0 | - | -
COC(=O)C[C@@H]1CC[C@H]2[C@H](COc3ccc(NC(=O)Nc4ccc(Cl)cc4)cc3C(=O)N2C)O1 | 0 | - | - | - | 0 | - | -
COc1ccccc1CO/N=C/NC(=O)c1c(OC)ccnc1Oc1ccc(F)cc1 | - | 0 | 0 | 0 | - | 0 | -
O=C(Oc1c(Cl)cc(Cl)c2cccnc12)c1cccs1 | 0 | 0 | 0 | 0 | - | 0 | -
Oc1ccc(Cl)c2cccnc12 | 0 | 0 | 0 | 0 | 0 | 0 | -
CCCc1cn(CC[C@H]2CC[C@H](NC(=O)CCN3CCCCC3)[C@H](CO)O2)nn1 | 0 | - | - | - | 0 | - | -
O=C(/C=C/c1ccc(F)cc1)NC(=S)N1CCCCC1c1cccnc1 (stereo not given) | 0 | 0 | 0 | 0 | 0 | 0 | -
CCOc1ccccc1C(=O)N1CCN(c2cccc(Cl)c2)CC1 | - | 0 | 0 | 0 | - | 0 | -
COC(=O)C[C@H]1CC[C@H]2[C@H](COc3ccc(NC(=O)Nc4cccc(Cl)c4)cc3C(=O)N2C)O1 | 0 | - | - | - | 79.6 | - | 0
CC(C)C(N)c1csc(NC(=O)Nc2ccccc2C(C)(C)C)n1 (stereo not given) | 0 | 0 | 0 | 0 | 0 | - | -
O=C(Nc1cccc(S(=O)(=O)N2CCCC2)c1)c1ccc(Cl)nc1 | - | 0 | 0 | 0 | 51 | 0 | 0
O=C(/C=C/c1cccnc1)c1ccccc1O | 0 | 0 | 0 | 0 | 0 | 0 | -
C/C=C/c1ccc(C2[C@@H]3CN(C(=O)Cc4ccccc4)C[C@H]2N3)cc1 (stereo not given in full) | 0 | - | - | - | 54.8! | - | 0
O=c1oc2cc(O)ccc2s1 | 0 | 0 | 0 | 0 | 60 | 0 | 0
OC[C@H]1[C@@H](c2ccc(-c3ccc(F)cc3)cc2)[C@H]2CN(CCC(F)(F)F)CCCCN21 | 0 | - | - | - | - | - | -
CC(=O)NCCC1CCCCN1Cc1nc(Cc2cccc(C(F)(F)F)c2)no1 (stereo not given) | 0 | 0 | 0 | 0 | 0 | 0 | -
N=c1c2c(-c3ccccc3)c(-c3ccccc3)n(Cc3ccco3)c2ncn1CCCO | 0 | 0 | 0 | 0 | 0 | - | -
C[C@@H]1CN([C@@H](C)CO)C(=O)c2cc(NC(=O)C3CC3)ccc2O[C@@H]1CN(C)Cc1ccc(C(=O)Nc2ccccc2N)cc1 | - | - | - | - | 0 | - | -
C[C@H](CO)N1C[C@H](C)[C@H](CN(C)Cc2ccc(C(=O)Nc3ccccc3N)cc2)Oc2ccc(N(C)C)cc2C1=O | 76.1 | - | - | - | 64.5 | - | 0
Oc1cccc(-c2nnc(-c3cccc(O)c3)nn2)c1 | 0 | 0 | 0 | 0 | 72 | 0 | 0
O=C(NCc1ccc(F)cc1)N1[C@H]2CC[C@@H]1C=C(c1ccc(F)cc1OCc1ccccc1)C2 | 0 | 0 | 0 | 0 | 53.9 | - | 0
COc1ccc([Si](C)(C)[C@H]2[C@H](CCn3cc(CCO)nn3)O[C@@]3(C(=O)N(C)c4ccccc43)[C@@H]2C)cc1 | - | - | - | - | 0 | - | -
SMILES | PAX8 inh HTS | Peg3 promoter | Shn3 inh set2 | ABHD5 PLIN5 PPI | EWS-Fli block | MITF TRPM1 inh | DNA binding
C/C(=N\N(c1ccccc1)c1ccccc1)c1ccco1 | 0 | 0 | 0 | 0 | 58.5 | 0 | 0
CCOc1ccc(-c2noc(CCC(=O)O)n2)cc1 | 0 | 0 | 0 | 0 | 54 | 68 | 0
COc1ccc2c3c(n(C)c2c1)[C@H](CO)N(C(=O)Nc1ccc(F)cc1)CC31CN(Cc2cccnc2)C1 | - | - | - | - | 0 | - | -
Cc1ccc(S(=O)(=O)NC(Cc2ccccc2)C(=O)NN)cc1 (stereo not given) | 0 | 0 | 0 | 0 | 0 | 0 | -
Cc1nc(N)nc(N)c1-c1ccc(Cl)c(Cl)c1 | 0 | 0 | 0 | 0 | 53 | 0 | 0
COC(=O)C[C@@H]1CC[C@@H]2[C@H](COc3ccc(NC(=O)c4ccc(F)c(F)c4)cc3C(=O)N2C)O1 | 0 | - | - | - | 71.5 | - | 0
CCNC(=O)c1cc2c(c(-c3cccc(-c4cccc(OC)c4)c3)n1)[C@H](CCO)N([S@@](=O)C(C)(C)C)C2 | 0 | - | - | - | 62.6 | - | 0
O=C(C[C@H]1C=C[C@@H](NC(=O)C2CC2)[C@H](CO)O1)NCCCN1CCOCC1 | 0 | - | - | - | 0 | - | -
O=c1c(Cl)cc(Cl)nn1-c1ccccc1 | 87.8 | 0 | 0 | 0 | 64.0 | 0 | 0
C[C@@H]1CN([C@@H](C)CO)C(=O)Cc2cc(NC(=O)Nc3ccccc3)ccc2O[C@H]1CN(C)S(=O)(=O)c1ccc(Cl)cc1 | 0 | - | - | - | 0 | - | -
C=CC[n+]1c(-c2ccc(C)cc2)csc1Nc1ccc(NC(C)=O)cc1 | 0 | 0 | 0 | 0 | 62.2 | 80.9 | 0
COc1ccc(OC)c(-c2nnc3n2N=C(c2ccc(OC)c(OC4CCCC4)c2)CS3)c1 | 89 | 0 | 0 | 0 | 52 | 78 | 0
COc1ccc(NC(=O)N(C)[C@H]2C[C@H]3c4[nH]c5ccccc5c4CCN3C(=O)[C@H]2CO)cc1 | 0 | 0 | 0 | 0 | 53 | - | 0
CCCCC1Cc2[nH]c(=S)[nH]c(=O)c2C(c2ccc3ccccc3c2)O1 (stereo not given) | 0 | - | - | 0 | 0 | - | -
CN(C(=O)COC(=O)c1cc(-c2ccccc2Cl)nc2ccccc12)C1CCS(=O)(=O)C1 (stereo not given) | 0 | 0 | 0 | 0 | 84.5 | 0 | 0
CN1CCN(C(=O)C[C@@H]2CC[C@H]3[C@@H](COC[C@@H](O)CN3C(=O)C3CC3)O2)CC1 | 0 | - | - | - | 0 | - | -
CN1C2=NCCN2C(=O)c2cc(Cl)ccc21 | 0 | 0 | 0 | 0 | 0 | 0 | -
O=C1C(=O)N(Cc2cccs2)c2ccccc21 | 0 | 0 | 0 | 0 | 65 | 0 | 0
COC(=O)C[C@@H]1CC[C@@H]2[C@H](COc3ccc(NC(=O)c4ccc(C(F)(F)F)cc4)cc3C(=O)N2C)O1 | 0 | - | - | - | 77.6 | - | 0
O=[N+]([O-])c1ccc(NN=Cc2ccccc2O)nc1 | 0 | 0 | 0 | 0 | 0 | 0 | -
